Test results as given in PubChem BioAssay (NCATS).
Where “and” joins values, the source holds several entries; their conditions need not be identical. Equal entries are not always repeated. Results filed as inconclusive are left out. Where a call stands in place of a potency, no number is given. Calls of active or inactive are those of the source. Unless noted, calls follow the shape of the dose curve; as a rule, active = well fitted curve in the direction sought with a large enough effect; inconclusive = small, poorly fitted or top-dose-only effect, or another doubt; inactive = no such curve, though single readings can be large; an effect the other way counts as inactive or inconclusive.

Tests used:
[1] = Cell Viability - HepG2 (AID 433; calls by dose curve;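 also: potency is read from the fitted curve at half-maximal effect; potency for ATP loss meaning cytotoxicity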); details: qHTS
Outline: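 Cytotoxicity is scored as loss of intracellular ATP in HepG2 cells exposed to compounds for 40 h. Concentration-response curves, normalized to DMSO and 100 uM tamoxifen, give AC50 values.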

[2] = Cell Viability - NIH 3T3 (AID 541); details: NIH 3T3 cell viability, qHTS; activity change, negative = cytotoxicity: at 92.2 µM (top of the series); also: nearly all actives have a fitted effect of over 25% in size; also: potency is read from the fitted curve at half-maximal effect
Outline: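 Intracellular ATP (CellTiter-Glo luminescence, 20 min at room temperature) measured after 40 hr compound exposure at 37 °C of 1000 NIH 3T3 mouse fibroblasts/well in complete medium; AC50 derived by Hill-equation modelling of qHTS concentration-response curves.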

[3] = Cell Viability - HUV-EC-C (AID 542); details: HUV-EC-C endothelial cell viability, qHTS; series mostly up to 92.2 µM; also: nearly all actives have a fitted effect of over 35% in size
Outline: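 CellTiter-Glo luminescence measured ATP loss in HUV-EC-C cells (1000/well) after 40 hr compound exposure at 37 °C, in complete culture medium. Concentration-response data were Hill-fitted to give AC50.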

[4] = Cellular Toxicity (caspase-3) HepG2 (AID 654); details: HepG2 caspase-3 activation, luminescence, 0% = DMSO only, 100% = tamoxifen; series mostly up to 92.2 µM;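 also: cells exposed to compound for 16 hours before reading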
Outline: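 Caspase 3/7 activation is measured as a luminescence increase (aminoluciferin substrate) after 16 h compound exposure of human hepatocarcinoma HepG2 cells. AC50 values are Hill fits, scaled between DMSO baseline and 100 uM tamoxifen stimulation.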

[5] = Cellular Toxicity (caspase-3) SHSY5Y (AID 657); details: SH-SY5Y caspase-3 activation, DMSO zero, 10 µM staurosporine = 100%; series mostly up to 91.7 µM;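 also: cells exposed to compound for 16 hours at 37 °C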
Outline: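 Cells plated and incubated 5 h at 37 °C, dosed over a concentration range, incubated 16 h, then given Caspase-Glo 3/7 reagent for 1 h at room temperature before luminescence reading. Staurosporine (10 uM) defined full stimulation.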

[6] = Cell Viability - LYMP2-024 (AID 988); details: LYMP2-024 lymphoblastoid cell viability; series mostly up to 92.2 µM; also: nearly all actives have a fitted effect of over 60% in size; also: potency is read from the fitted curve at half-maximal effect
Outline: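 Cytotoxicity was taken as a decrease in ATP (CellTiter-Glo luminescence) after 24 hr compound exposure at 37 C of LYMP2-024 lymphoblastoid cells, 2500 cells/well. Concentration-response data were fitted to the Hill equation to give AC50.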

[7] = Cell Viability - LYMP1-002 - Assay at 24 hr (AID 993); details: LYMP1-002 lymphoblastoid cells viability; series mostly up to 92.2 µM; also: potency is read from the fitted curve at half-maximal effect
Outline: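 qHTS cytotoxicity at 24 h: CellTiter-Glo ATP luminescence in lymphoblastoid line LYMP1-002 incubated with compound at 37 °C. Concentration-response modeled with the Hill equation for AC50; tetraoctylammonium bromide served as positive control.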

[8] = biological target: Peroxisome proliferator-activated receptor gamma (Homo sapiens) (UniProt P37231); assay: qHTS assay for small molecule agonists of peroxisome proliferator-activated receptor gamma signaling (AID 588536; active = well fitted curve in the direction sought with a large enough effect in the signal ratio, with a control signal flat, not every such curve was filed as active; the % refers to the signal ratio); details: HEK293 PPARg-UAS-bla, beta-lactamase ratio, 16 h, percent of rosiglitazone response, DMSO as zero; series mostly up to 76.7 µM
Outline: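 Using GeneBLAzer HEK293 cells, response was quantified by CCF4 fluorescence and normalized between basal DMSO (0%) and rosiglitazone 2 uM (100%); curves yielded half-maximal stimulation concentration and efficacy.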

[9] = qHTS assay for small molecule agonists of retinoid X receptor alpha signaling (AID 588544; calls by dose curve); details: HEK293T RXRa-UAS-bla, beta-lactamase reporter, 18 h; 530 nm emission
[10] = biological target: Retinoic acid receptor RXR-alpha (Homo sapiens) (UniProt P19793); assay: as above; details: HEK293T RXRa-UAS-bla, beta-lactamase reporter, 18 h; series mostly up to 76.7 µM
[11] = biological target: Retinoic acid receptor RXR-alpha (Homo sapiens) (UniProt P19793); assay: qHTS assay for small molecule antagonists of retinoid X receptor alpha signaling (AID 588546; active = well fitted inhibition curve with a large enough effect in the signal ratio, with a control signal flat, not every such curve was filed as active; the % refers to the signal ratio;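 also: cells stimulated with 9-cis-retinoic acid as agonist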); details: HEK293T RXRa-UAS-bla, beta-lactamase ratio, antagonist mode
Outline: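 Beta-lactamase reporter inhibition, read as CCF4 fluorescence ratio (ex 405, em 460/530 nm) after 2 h at RT. HEK293T UAS-bla cells, 2500/well, were stimulated with 9-cis-RA at 500 or 100 nM final alongside test compound for 18 h at 37 C.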

[12] = biological target: Thyroid hormone receptor beta (Homo sapiens) (UniProt P10828); assay: qHTS assay for small molecule antagonists of thyroid hormone receptor beta signaling (AID 588547; active = well fitted inhibition curve with a large enough effect in the signal ratio, with a control signal flat, not every such curve was filed as active; the % refers to the signal ratio;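 also: cells stimulated with 0.4 nM T3 agonist during compound exposure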); details: TR-UAS-bla HEK293, beta-lactamase ratio, antagonist mode, 18 h
Outline: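 TR-UAS-bla GripTite HEK293 cells in 2% charcoal/dextran FBS medium; compounds 0.59 nM to 92 uM with T3 at 0.4nM final, 18 h at 37 C. Beta-lactamase read by CCF4 fluorescence (460/530 nm); Hill fits gave IC50 and efficacy.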

[13] = qHTS assay for small molecule activators of the nuclear factor-kappa B (NF-kB) signaling pathway (AID 651749; active = well fitted activation curve with a large enough effect in the signal ratio; the % refers to the signal ratio); details: NF-kB-bla ME-180 cells, beta-lactamase FRET ratio, 16 h; activation: stronger effect = higher value
Outline: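 In this qHTS format, compounds acting as activators increase NF-kB-driven beta-lactamase in ME-180 cells, measured as disrupted FRET after 16 hr exposure at 37C and 5% CO2.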

[14] = biological target: Tumor necrosis factor (Homo sapiens) (UniProt P01375); assay: qHTS assay to identify small molecules that stimulate Tumor Necrosis Factor-alpha (TNF-alpha) secretion (AID 651757; active = well fitted curve in the direction sought with a large enough effect in the signal ratio; the % refers to the signal ratio); details: Human cells, HTRF 665/615 ratio; series mostly up to 92.2 µM
Outline: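 Secreted TNF-alpha quantified by TR-FRET sandwich of two labeled anti-TNF-alpha antibodies, incubated 3 hr at room temperature. Preceded by 17 hr, 37 C compound treatment of THP-1 cells at 3000 cells/well.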

[15] = biological target: Nuclear receptor subfamily 1 group I member 2 (Rattus norvegicus) (UniProt Q9R1A7); assay: qHTS assay for small molecule activators of the rat pregnane X receptor (rPXR) signaling pathway (AID 651751; call rule not given here); details: rPXR reporter cells, luciferase (One-Glo), 24 h
[16] = biological target: Cytochrome P450 2C9 (Homo sapiens) (UniProt P11712); assay: qHTS Assay for Inhibitors and Substrates of Cytochrome P450 2C9 (AID 883); details: recombinant CYP2C9, luciferin-H luminescence, 60 min; series mostly up to 57.1 µM; also: nearly all actives have a fitted effect of over 60% in size; also: potency is read from the fitted curve at half-maximal effect
Outline: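 10nM CYP2C9 + 100uM Luciferin-H (=KM), 25mM KPO4; cpd 10 min 37C; NADPH regen, 60 min 37C; stop/detect with P450 Glo-Buffer 20 min; luminescence. Norm. to 57uM sulphaphenazole as full inhibition.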

[17] = biological target: Guanine nucleotide-binding protein G(i) subunit alpha-1 (Homo sapiens) (UniProt P63096); assay: qHTS Assay for Inhibitors of RGS12 GoLoco Motif Activity (Green Fluorophore) (AID 879); details: Galphai1/FITC-RGS12 GoLoco peptide, fluorescence polarization; series mostly up to 57.1 µM;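 also: negative values mean loss of peptide binding seen as reduced polarization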
Outline: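 A drop in FITC polarization marked displacement of the FITC-tagged RGS12 GoLoco peptide (10 nM) from Gαi1 (50 nM). Compounds were incubated 10 min at room temperature in Tris pH 7.5 buffer containing 150 mM NaCl, 0.1 mM GDP and 0.05% NP40; unlabeled peptide titration served as control.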

[18] = biological target: Pyruvate kinase (Leishmania mexicana) (UniProt Q27686); assay: qHTS Validation Assay for Inhibitors of Leishmania Mexicana Pyruvate Kinase (AID 945); details: purified L. mexicana pyruvate kinase, enzyme activity, E451W mutant enzyme; series mostly up to 57.5 µM
Outline: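 Eight-point qHTS titrations; enzyme 0.2 nM LmPYK (E451W mutant); substrates 0.5 mM PEP, 0.1 mM ADP; 7 mM MgCl2; 1 h room temperature; PKLight luminescence normalized to neutral control.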

[19] = biological target: Alpha-galactosidase A (Homo sapiens) (UniProt P06280); assay: Counterscreen for Glucocerebrosidase Inhibitors: qHTS Assay for Human alpha-Galactosidase at pH 4.5 (AID 992); details: purified enzyme, fluorogenic substrate; series mostly up to 76.9 µM
Outline: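 Each compound is preincubated briefly with 2 nM enzyme before substrate addition (80 uM); plates then sit 20 min at ambient temperature, are quenched with 1M NaOH/1M glycine, and read fluorometrically.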

[20] = biological target: alpha-glucosidase (Oryza sativa, rice) (UniProt Q653V4); assay: Counterscreen for Glucocerebrosidase Inhibitors: qHTS Assay for Rice alpha-Glucosidase at pH 5.0 (AID 997); details: rice alpha-glucosidase enzyme activity; series mostly up to 76.9 µM
Outline: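 Endpoint fluorogenic assay at pH 5.0: compounds (0.7 nM to 77 uM) titrated against 4 nM rice enzyme and 400 uM 4-MU-alpha-glucoside for 20 min at room temperature; NaOH/glycine stop, read ex 365/em 440 nm, Hill-fitted AC50.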

Sequence of Nuclear receptor subfamily 1 group I member 2 (Rattus norvegicus) (Q9R1A7 whole entry, looked up): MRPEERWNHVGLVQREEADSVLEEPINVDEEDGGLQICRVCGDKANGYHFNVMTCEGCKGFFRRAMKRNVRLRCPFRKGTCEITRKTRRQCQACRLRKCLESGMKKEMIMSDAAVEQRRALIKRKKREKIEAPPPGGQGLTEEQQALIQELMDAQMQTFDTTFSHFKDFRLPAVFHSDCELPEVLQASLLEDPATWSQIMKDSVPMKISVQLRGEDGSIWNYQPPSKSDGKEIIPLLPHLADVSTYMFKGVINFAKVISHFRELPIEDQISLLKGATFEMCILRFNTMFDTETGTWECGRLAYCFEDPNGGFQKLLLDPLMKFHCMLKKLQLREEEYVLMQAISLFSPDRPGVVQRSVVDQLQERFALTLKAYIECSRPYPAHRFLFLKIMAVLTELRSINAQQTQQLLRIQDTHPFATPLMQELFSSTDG
Sequence of Alpha-galactosidase A (Homo sapiens) (P06280 whole entry, looked up): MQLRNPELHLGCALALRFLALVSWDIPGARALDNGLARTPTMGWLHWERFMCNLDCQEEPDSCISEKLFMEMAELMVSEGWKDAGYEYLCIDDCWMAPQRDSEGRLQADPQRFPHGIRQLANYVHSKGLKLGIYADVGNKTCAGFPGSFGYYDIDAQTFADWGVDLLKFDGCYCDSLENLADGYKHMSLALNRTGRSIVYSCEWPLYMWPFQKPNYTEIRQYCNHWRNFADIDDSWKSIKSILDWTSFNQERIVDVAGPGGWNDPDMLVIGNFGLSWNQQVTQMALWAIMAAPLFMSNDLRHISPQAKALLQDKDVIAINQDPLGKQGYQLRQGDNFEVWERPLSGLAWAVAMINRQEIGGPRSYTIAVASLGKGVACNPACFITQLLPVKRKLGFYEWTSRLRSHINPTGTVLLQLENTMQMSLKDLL
Sequence of Thyroid hormone receptor beta (Homo sapiens) (P10828 whole entry, looked up): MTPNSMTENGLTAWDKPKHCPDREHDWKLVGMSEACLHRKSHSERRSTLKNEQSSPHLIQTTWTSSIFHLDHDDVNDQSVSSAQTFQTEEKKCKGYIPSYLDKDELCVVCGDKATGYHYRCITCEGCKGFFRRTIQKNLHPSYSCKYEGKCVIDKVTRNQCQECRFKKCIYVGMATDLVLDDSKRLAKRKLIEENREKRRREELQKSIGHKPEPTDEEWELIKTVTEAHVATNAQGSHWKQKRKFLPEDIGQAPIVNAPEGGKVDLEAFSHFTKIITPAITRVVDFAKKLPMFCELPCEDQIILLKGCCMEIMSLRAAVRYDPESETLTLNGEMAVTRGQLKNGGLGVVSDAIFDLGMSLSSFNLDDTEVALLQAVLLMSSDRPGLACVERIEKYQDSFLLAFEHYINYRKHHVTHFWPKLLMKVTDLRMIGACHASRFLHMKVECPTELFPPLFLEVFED
Sequence of Pyruvate kinase (Leishmania mexicana) (Q27686 2-499 E452W): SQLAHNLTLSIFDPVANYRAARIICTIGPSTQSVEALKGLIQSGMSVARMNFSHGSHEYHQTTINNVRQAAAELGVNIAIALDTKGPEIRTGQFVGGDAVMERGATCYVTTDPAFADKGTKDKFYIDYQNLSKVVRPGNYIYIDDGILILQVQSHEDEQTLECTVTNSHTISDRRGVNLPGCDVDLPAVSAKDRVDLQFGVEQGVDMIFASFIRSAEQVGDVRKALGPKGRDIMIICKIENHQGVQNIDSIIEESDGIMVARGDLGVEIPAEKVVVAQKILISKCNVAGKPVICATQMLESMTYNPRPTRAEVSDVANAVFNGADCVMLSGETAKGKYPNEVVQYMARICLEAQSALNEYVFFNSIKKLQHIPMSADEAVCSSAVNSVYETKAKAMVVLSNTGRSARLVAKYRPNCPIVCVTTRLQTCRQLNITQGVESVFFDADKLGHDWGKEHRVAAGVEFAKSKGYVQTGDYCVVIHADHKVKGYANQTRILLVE
Sequence of Retinoic acid receptor RXR-alpha (Homo sapiens) (P19793 whole entry, looked up): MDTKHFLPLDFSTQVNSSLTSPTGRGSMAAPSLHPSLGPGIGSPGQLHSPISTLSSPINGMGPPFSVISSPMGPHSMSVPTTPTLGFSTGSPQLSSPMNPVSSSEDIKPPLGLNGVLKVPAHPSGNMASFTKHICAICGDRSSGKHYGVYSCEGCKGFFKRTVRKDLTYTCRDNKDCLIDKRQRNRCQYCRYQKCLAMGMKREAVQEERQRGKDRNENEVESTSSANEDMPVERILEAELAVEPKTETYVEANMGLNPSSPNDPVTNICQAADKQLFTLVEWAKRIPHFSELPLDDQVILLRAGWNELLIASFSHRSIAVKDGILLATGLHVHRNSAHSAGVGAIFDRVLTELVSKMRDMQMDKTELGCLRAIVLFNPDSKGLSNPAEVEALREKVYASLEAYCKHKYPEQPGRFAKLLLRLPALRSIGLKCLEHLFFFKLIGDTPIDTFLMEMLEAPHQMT
Sequence of Cytochrome P450 2C9 (Homo sapiens) (P11712 whole entry, looked up): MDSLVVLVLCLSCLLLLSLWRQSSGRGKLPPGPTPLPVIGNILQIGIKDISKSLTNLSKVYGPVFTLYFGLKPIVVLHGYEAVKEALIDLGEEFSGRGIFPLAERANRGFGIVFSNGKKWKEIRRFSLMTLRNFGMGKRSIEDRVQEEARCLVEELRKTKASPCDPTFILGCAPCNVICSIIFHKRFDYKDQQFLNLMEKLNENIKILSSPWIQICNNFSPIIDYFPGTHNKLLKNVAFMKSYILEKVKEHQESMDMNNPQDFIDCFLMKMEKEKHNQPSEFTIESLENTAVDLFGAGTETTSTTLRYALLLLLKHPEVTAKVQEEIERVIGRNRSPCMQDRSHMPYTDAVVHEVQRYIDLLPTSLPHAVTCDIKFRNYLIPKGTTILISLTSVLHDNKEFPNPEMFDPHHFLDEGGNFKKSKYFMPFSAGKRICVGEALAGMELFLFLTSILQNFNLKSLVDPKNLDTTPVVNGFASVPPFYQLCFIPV
Sequence of Peroxisome proliferator-activated receptor gamma (Homo sapiens) (P37231 whole entry, looked up): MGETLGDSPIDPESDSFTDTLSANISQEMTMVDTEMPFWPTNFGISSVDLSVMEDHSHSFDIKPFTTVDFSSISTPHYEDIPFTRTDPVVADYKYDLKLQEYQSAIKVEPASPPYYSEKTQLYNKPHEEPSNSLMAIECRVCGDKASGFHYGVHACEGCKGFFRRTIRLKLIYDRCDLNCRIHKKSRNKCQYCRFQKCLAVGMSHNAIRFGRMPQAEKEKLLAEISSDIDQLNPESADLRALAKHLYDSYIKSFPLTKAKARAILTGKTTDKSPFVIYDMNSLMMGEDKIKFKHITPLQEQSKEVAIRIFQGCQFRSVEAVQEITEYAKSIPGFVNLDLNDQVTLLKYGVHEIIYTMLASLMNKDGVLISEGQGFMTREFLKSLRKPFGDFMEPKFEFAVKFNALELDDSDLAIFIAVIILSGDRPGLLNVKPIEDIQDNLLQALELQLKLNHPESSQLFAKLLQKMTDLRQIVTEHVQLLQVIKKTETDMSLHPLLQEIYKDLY
Sequence of Tumor necrosis factor (Homo sapiens) (P01375 whole entry, looked up): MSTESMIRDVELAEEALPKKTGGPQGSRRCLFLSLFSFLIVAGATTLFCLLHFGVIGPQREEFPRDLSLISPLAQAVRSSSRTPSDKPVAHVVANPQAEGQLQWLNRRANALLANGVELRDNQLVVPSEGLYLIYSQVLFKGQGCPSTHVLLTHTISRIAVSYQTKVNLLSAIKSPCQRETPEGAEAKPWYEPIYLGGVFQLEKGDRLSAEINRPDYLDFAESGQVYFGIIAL
Sequence of Guanine nucleotide-binding protein G(i) subunit alpha-1 (Homo sapiens) (P63096 whole entry, looked up): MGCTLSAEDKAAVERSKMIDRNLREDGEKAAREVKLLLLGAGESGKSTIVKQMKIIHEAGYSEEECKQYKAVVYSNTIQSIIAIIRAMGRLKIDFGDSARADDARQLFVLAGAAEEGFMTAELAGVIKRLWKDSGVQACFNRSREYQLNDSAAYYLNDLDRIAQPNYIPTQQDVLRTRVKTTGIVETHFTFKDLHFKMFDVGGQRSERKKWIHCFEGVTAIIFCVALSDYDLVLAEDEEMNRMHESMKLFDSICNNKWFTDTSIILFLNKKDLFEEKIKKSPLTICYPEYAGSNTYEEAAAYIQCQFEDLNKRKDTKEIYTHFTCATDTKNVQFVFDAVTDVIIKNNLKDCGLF

C=CCc1ccc(OC)cc1
Potency [1]: > 92 µM (inactive)
activity change, negative = cytotoxicity [2]: 3.06% (inactive)
Potency [3]: inactive
outcome [4]: inactive
outcome [5]: inactive
Potency [6]: inactive
Potency [7]: inactive
outcome [8]: inactive
max response [9]: -5.04%
Potency [10]: inactive
max response [11]: 6.28% (inactive)
activity change % (negative = inhibition) [12]: -7.69% (inactive)
activation [13]: -0.38% (inactive)
outcome [14]: inactive
max response [15]: 0.607% (inactive)

COc1ccc(C[C@H]2c3cc(OC)c(OC)cc3CCN2C)cc1OC
Potency [16]: inactive

CC[C@@]1(c2ccc(N)cc2)CCC(=O)NC1=O
outcome [17]: inactive
Potency [18]: inactive
outcome [19]: inactive
outcome [20]: inactive

CC(C)[C@@]1(NC(=O)[C@@H]2C[C@H]3c4cccc5[nH]cc(c45)C[C@@H]3N(C)C2)O[C@]2(O)[C@H]3CCCN3C(=O)[C@H](Cc3ccccc3)N2C1=O
Potency [16]: 2.51 µM (active)

COc1ccc2c(c1OC)C(=O)O[C@H]2[C@H]1c2cc3c(cc2CCN1C)OCO3
outcome [17]: inactive
Potency [16]: 3.98 µM (active)
Potency [18]: inactive
outcome [19]: inactive
outcome [20]: inactive

NC[C@H](O)c1ccc(O)cc1
outcome [17]: inactive
Potency [18]: inactive
outcome [19]: inactive
outcome [20]: inactive

CCC[C@@](C)(COC(N)=O)COC(=O)NC(C)C
Potency [16]: inactive

C[N+]1(C)[C@@H]2CC[C@H]1CC(OC(=O)[C@@H](CO)c1ccccc1)C2 (stereo not given in full)
outcome [17]: inactive
Potency [18]: inactive
outcome [19]: inactive
outcome [20]: inactive

C[C@H](NC(C)(C)C)C(=O)c1cccc(Cl)c1
outcome [17]: inactive
Potency [18]: inactive
outcome [19]: inactive
outcome [20]: inactive

CN1CC[C@]2(C)c3cc(O)ccc3N(C)[C@@H]12
outcome [17]: inactive
Potency [16]: 25.1 µM (active)
Potency [18]: inactive
outcome [19]: inactive
outcome [20]: inactive

COc1ccc(OC)c([C@H](O)[C@H](C)N)c1
outcome [17]: inactive
Potency [18]: inactive
outcome [19]: inactive
outcome [20]: inactive

CN1Cc2c(ccc3c2OCO3)[C@@H]2[C@@H](O)Cc3cc4c(cc3[C@@H]21)OCO4
Potency [16]: inactive

C[C@]12CC[C@H](O)C[C@@H]1CC[C@H]1[C@H]2CC[C@]2(C)C(=O)CC[C@@H]12
outcome [17]: inactive
Potency [18]: inactive
outcome [19]: inactive
outcome [20]: inactive

CS(=N)(=O)CC[C@@H](N)C(=O)O (stereo not given in full)
outcome [17]: inactive
Potency [18]: inactive
outcome [19]: inactive
outcome [20]: inactive

CC(C)N(CC[C@@](C(N)=O)(c1ccccc1)c1ccccn1)C(C)C
outcome [17]: inactive
Potency [18]: inactive
outcome [19]: inactive
outcome [20]: inactive

CNC(=O)N(C)c1nnc(C(C)(C)C)s1
outcome [8]: inactive
max response [9]: -5.03%
Potency [10]: inactive
max response [11]: -28.5% (inactive)
activity change % (negative = inhibition) [12]: -7.26% (inactive)
activation [13]: -0.0908% (inactive)
max response [15]: 4.69% (inactive)

O=C1C(Cl)=C(Cl)C(=O)C(Cl)=C1Cl
Potency [2]: 31.6 µM (active)
outcome [4]: inactive
outcome [5]: inactive
Potency [6]: 10 µM (active)
Potency [7]: 39.8 µM (active)
max response [15]: -2.19% (inactive)

O=C(O)COc1ccc(Cl)cc1Cl
Potency [1]: > 92 µM (inactive)
activity change, negative = cytotoxicity [2]: -11.4% (inactive) and -12.3% (inactive)
Potency [3]: inactive
outcome [4]: inactive
outcome [5]: inactive
Potency [6]: inactive
Potency [7]: inactive
max response [9]: 29.1%
Potency [10]: inactive
max response [11]: -3.05% (inactive) [middle of 4 runs]
outcome [14]: inactive
max response [15]: -0.13% (inactive) [middle of 4 runs]

CCNc1nc(Cl)nc(NC(C)C)n1
Potency [1]: > 92 µM (inactive)
activity change, negative = cytotoxicity [2]: -18.4% (inactive)
Potency [3]: inactive
outcome [4]: inactive
outcome [5]: inactive
Potency [6]: inactive
Potency [7]: inactive
outcome [8]: inactive
max response [9]: 15.9% and 26.8%
Potency [10]: inactive
max response [11]: -16% (inactive) and 6.8% (inactive)
activity change % (negative = inhibition) [12]: -11.1% (inactive) and -4.42% (inactive)
activation [13]: -0.0541% (inactive) and -0.0593% (inactive)
outcome [14]: inactive
